From PubChem BioAssay (EPA / NIEHS)
Activity calls are given as the source filed them. Rule for the calls: active = hit-call score of the fitted dose curve at least 0.9, where 1 is the maximum; inactive = score below 0.9.

Read-out: Matrix Metallopeptidase 1 (MMP1), MMP1 (gene 4312)
Assay: BSK_BE3C_MMP1: BioMAP Diversity Plus: BE3C Assay for Matrix Metallopeptidase 1 (MMP1) Biomarker Activity (AID 2283024)
Conditions: primary human bronchial epithelial cells; actives raise or lower the signal
How it was run: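 ELISA measurement of MMP-1 after 24 h compound exposure of primary human bronchial epithelial cells. Changes in either direction fitted relative to DMSO; parallel SRB staining checked overt cytotoxicity.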
For `CCCCCCC(O)CCCCCCCCCCC(=O)OC` (stereo not given), the AC50 was 3.22 µM (active). In the case of `CCC(C)=NO`, the outcome was “inactive”. With `Cc1cc(-n2nc3ccc(Cl)cc3n2)c(O)c(C(C)(C)C)c1` the outcome was “inactive”. In the case of `Oc1cccc2ccccc12`, the outcome was “inactive”. For `CN(C)c1ccc(C(c2ccccc2)c2ccc(N(C)C)cc2)cc1`, the AC50 was 5.54 µM (active). For `CC[N+](CC)(CC(=O)Nc1c(C)cccc1C)Cc1ccccc1` (tested in a mixture with another compound), the outcome was “inactive”.

Read-out: not listed separately
Assay: BSK_3C_Vis: BioMAP Diversity Plus: 3C Assay for Morphology Visualization (AID 2283025);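 note: fitted both ways so gain or loss versus DMSO counts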;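 for AC50: light microscopy image of cell morphology used as background control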
Conditions: primary human endothelial cells (HUVEC)
How it was run: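 Light-microscopy visualization of HUVEC cultures at 24 h post-treatment, with DMSO as baseline for bidirectional fitting.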
With `CCCCCCC(O)CCCCCCCCCCC(=O)OC` (stereo not given) the outcome was “inactive”. In the case of `CCC(C)=NO`, the outcome was “inactive”. With `Cc1cc(-n2nc3ccc(Cl)cc3n2)c(O)c(C(C)(C)C)c1` the outcome was “inactive”. In the case of `Oc1cccc2ccccc12`, the outcome was “inactive”. With `CN(C)c1ccc(C(c2ccccc2)c2ccc(N(C)C)cc2)cc1` the AC50 was 13 µM (active).

Read-out: Pselectin, SELP (gene 6403)
Assay: BSK_4H_Pselectin: BioMAP Diversity Plus: 4H Assay for Pselectin Biomarker Activity (AID 2283026)
Conditions: primary human endothelial cells (HUVEC); actives raise or lower the signal
How it was run: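 ELISA of surface P-selectin on HUVEC, 24 h after dosing, with parallel SRB staining (0.1% after 10% TCA fixation, 560 nm) for overt cytotoxicity. Activity fitted in both directions relative to DMSO.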
With `CCCCCCC(O)CCCCCCCCCCC(=O)OC` (stereo not given) the outcome was “inactive”. In the case of `CCC(C)=NO`, the outcome was “inactive”. In the case of `Cc1cc(-n2nc3ccc(Cl)cc3n2)c(O)c(C(C)(C)C)c1`, the outcome was “inactive”. For `Oc1cccc2ccccc12`, the outcome was “inactive”. In the case of `CN(C)c1ccc(C(c2ccccc2)c2ccc(N(C)C)cc2)cc1`, the AC50 was 7.46 µM (active). In the case of `CC[N+](CC)(CC(=O)Nc1c(C)cccc1C)Cc1ccccc1` (tested in a mixture with another compound), the outcome was “inactive”.

Read-out: not listed separately
Assay: BSK_4H_SRB: Viability Assessment in the BioMAP Diversity Plus: 4H Assay (AID 2283027);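 note: cells exposed to compound for 24 h before staining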;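 for AC50: curves fitted both ways versus DMSO so AC50 may be loss or gain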
Conditions: primary human endothelial cells (HUVEC)
How it was run: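 Cytotoxicity read-out in primary human endothelial cells: after 24 h compound exposure, cells were TCA-fixed (10%), stained with 0.1% SRB and absorbance taken at 560 nm. Values fitted in both directions relative to DMSO.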
For `CCCCCCC(O)CCCCCCCCCCC(=O)OC` (stereo not given), the outcome was “inactive”. In the case of `CCC(C)=NO`, the outcome was “inactive”. For `Cc1cc(-n2nc3ccc(Cl)cc3n2)c(O)c(C(C)(C)C)c1`, the outcome was “inactive”. With `Oc1cccc2ccccc12` the outcome was “inactive”. For `CN(C)c1ccc(C(c2ccccc2)c2ccc(N(C)C)cc2)cc1`, the AC50 was 4.33 µM (active). In the case of `CC[N+](CC)(CC(=O)Nc1c(C)cccc1C)Cc1ccccc1` (tested in a mixture with another compound), the outcome was “inactive”.

Read-out: Thrombomodulin, THBD (gene 7056)
Assay: BSK_3C_Thrombomodulin: BioMAP Diversity Plus: 3C Assay for Thrombomodulin Biomarker Activity (AID 2283029)
Conditions: primary human endothelial cells (HUVEC); actives raise or lower the signal
How it was run: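 ELISA measurement of thrombomodulin on HUVEC surface 24 h after chemical dosing; activity fitted in both directions relative to DMSO vehicle.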
In the case of `CCCCCCC(O)CCCCCCCCCCC(=O)OC` (stereo not given), the outcome was “inactive”. For `CCC(C)=NO`, the outcome was “inactive”. With `Cc1cc(-n2nc3ccc(Cl)cc3n2)c(O)c(C(C)(C)C)c1` the outcome was “inactive”. In the case of `Oc1cccc2ccccc12`, the outcome was “inactive”. With `CN(C)c1ccc(C(c2ccccc2)c2ccc(N(C)C)cc2)cc1` the outcome was “inactive”. With `CC[N+](CC)(CC(=O)Nc1c(C)cccc1C)Cc1ccccc1` (tested in a mixture with another compound) the outcome was “inactive”.

Read-out: Urokinase-type plasminogen activator receptor (uPAR), PLAUR (gene 5329)
Assay: BSK_4H_uPAR: BioMAP Diversity Plus: 4H Assay for Urokinase-type plasminogen activator receptor (uPAR) Biomarker Activity (AID 2283030)
Conditions: primary human endothelial cells (HUVEC); actives raise or lower the signal
How it was run: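 Cell-surface uPAR ELISA signal, measured 24 h after dosing human umbilical vein endothelial cells, was analyzed with bidirectional fitting relative to DMSO. Parallel SRB staining of total protein tracked overt cytotoxicity.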
In the case of `CCCCCCC(O)CCCCCCCCCCC(=O)OC` (stereo not given), the outcome was “inactive”. For `CCC(C)=NO`, the outcome was “inactive”. With `Cc1cc(-n2nc3ccc(Cl)cc3n2)c(O)c(C(C)(C)C)c1` the AC50 was 1.37 µM (active). In the case of `Oc1cccc2ccccc12`, the outcome was “inactive”. In the case of `CN(C)c1ccc(C(c2ccccc2)c2ccc(N(C)C)cc2)cc1`, the outcome was “inactive”. In the case of `CC[N+](CC)(CC(=O)Nc1c(C)cccc1C)Cc1ccccc1` (tested in a mixture with another compound), the outcome was “inactive”.

Read-out: Vascular endothelial growth factor receptor 2 (Homo sapiens) (UniProt P35968)
Assay: BSK_4H_VEGFRII: BioMAP Diversity Plus: 4H Assay for Vascular endothelial growth factor receptor 2 (VEGFR2) Biomarker Activity (AID 2283031);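 for AC50: cell-surface VEGFR2 protein level quantified by ELISA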
Conditions: primary human endothelial cells (HUVEC); actives raise or lower the signal
How it was run: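 ELISA read-out of VEGFRII in primary human umbilical vein endothelium, taken 24 h after chemical treatment. Responses are expressed relative to DMSO, with bidirectional fitting.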
For `CCCCCCC(O)CCCCCCCCCCC(=O)OC` (stereo not given), the outcome was “inactive”. In the case of `CCC(C)=NO`, the outcome was “inactive”. With `Cc1cc(-n2nc3ccc(Cl)cc3n2)c(O)c(C(C)(C)C)c1` the outcome was “inactive”. For `Oc1cccc2ccccc12`, the outcome was “inactive”. With `CN(C)c1ccc(C(c2ccccc2)c2ccc(N(C)C)cc2)cc1` the AC50 was 5.36 µM (active). In the case of `CC[N+](CC)(CC(=O)Nc1c(C)cccc1C)Cc1ccccc1` (tested in a mixture with another compound), the outcome was “inactive”.

Read-out: Human Leukocyte Antigen - DR isotype (HLADR), HLA-DRA (gene 3122)
Assay: BSK_BE3C_HLADR: BioMAP Diversity Plus: BE3C Assay for Human Leukocyte Antigen - DR isotype (HLADR) Biomarker Activity (AID 2283032)
Conditions: primary human bronchial epithelial cells; actives raise or lower the signal
How it was run: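 Cell-surface HLA-DR ELISA readout at 24 h after dosing in the BE3C primary human lung bronchial epithelial system; gain or loss of signal against DMSO, with parallel sulforhodamine B staining of total protein for overt cytotoxicity.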
For `CCCCCCC(O)CCCCCCCCCCC(=O)OC` (stereo not given), the outcome was “inactive”. With `CCC(C)=NO` the outcome was “inactive”. For `Cc1cc(-n2nc3ccc(Cl)cc3n2)c(O)c(C(C)(C)C)c1`, the outcome was “inactive”. For `Oc1cccc2ccccc12`, the outcome was “inactive”. With `CN(C)c1ccc(C(c2ccccc2)c2ccc(N(C)C)cc2)cc1` the outcome was “inactive”. With `CC[N+](CC)(CC(=O)Nc1c(C)cccc1C)Cc1ccccc1` (tested in a mixture with another compound) the outcome was “inactive”.

Read-out: Vascular cell adhesion molecule 1 (VCAM1), VCAM1 (gene 7412)
Assay: BSK_4H_VCAM1: BioMAP Diversity Plus: 4H Assay for Vascular cell adhesion molecule 1 (VCAM1) Biomarker Activity (AID 2283033);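 for outcome: cell-surface VCAM-1 protein measured by ELISA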
Conditions: primary human endothelial cells (HUVEC); actives raise or lower the signal
How it was run: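 VCAM-1 ELISA read 24 h after chemical dosing of HUVEC in the BioMAP 4H system, with gain or loss of signal fitted relative to DMSO. Parallel SRB staining (560 nm) checked overt cytotoxicity.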
With `CCCCCCC(O)CCCCCCCCCCC(=O)OC` (stereo not given) the outcome was “inactive”. In the case of `CCC(C)=NO`, the outcome was “inactive”. In the case of `Cc1cc(-n2nc3ccc(Cl)cc3n2)c(O)c(C(C)(C)C)c1`, the outcome was “inactive”. In the case of `Oc1cccc2ccccc12`, the outcome was “inactive”. In the case of `CN(C)c1ccc(C(c2ccccc2)c2ccc(N(C)C)cc2)cc1`, the AC50 was 20 µM (active). For `CC[N+](CC)(CC(=O)Nc1c(C)cccc1C)Cc1ccccc1` (tested in a mixture with another compound), the outcome was “inactive”.

Read-out: Interferon-gamma inducible Protein 10 (IP10), CXCL10 (gene 3627)
Assay: BSK_BE3C_IP10: BioMAP Diversity Plus: BE3C Assay for Interferon-gamma inducible Protein 10 (IP10) Biomarker Activity (AID 2283034)
Conditions: primary human bronchial epithelial cells; actives raise or lower the signal
How it was run: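 IP-10 quantified by ELISA in human primary bronchial epithelial cell cultures at 24 hours post-dosing. Gain or loss of signal fitted relative to DMSO; parallel SRB staining assessed overt cytotoxicity.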
With `CCCCCCC(O)CCCCCCCCCCC(=O)OC` (stereo not given) the AC50 was 9.22 µM (active). In the case of `CCC(C)=NO`, the outcome was “inactive”. For `Cc1cc(-n2nc3ccc(Cl)cc3n2)c(O)c(C(C)(C)C)c1`, the outcome was “inactive”. With `Oc1cccc2ccccc12` the outcome was “inactive”. In the case of `CN(C)c1ccc(C(c2ccccc2)c2ccc(N(C)C)cc2)cc1`, the AC50 was 10.7 µM (active). In the case of `CC[N+](CC)(CC(=O)Nc1c(C)cccc1C)Cc1ccccc1` (tested in a mixture with another compound), the outcome was “inactive”.

Read-out: Monokine induced gamma interferon (MIG), CXCL9 (gene 4283)
Assay: BSK_BE3C_MIG: BioMAP Diversity Plus: BE3C Assay for Monokine induced gamma interferon (MIG) Biomarker Activity (AID 2283035);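 note: MIG protein measured by ELISA in BE3C cultures after 24 h of dosing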
Conditions: primary human bronchial epithelial cells; actives raise or lower the signal
How it was run: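 ELISA quantified MIG after 24 h exposure of primary bronchial epithelial cultures, analysed in both directions relative to DMSO. Cytotoxicity tracked in parallel cultures by sulforhodamine B staining.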
In the case of `CCCCCCC(O)CCCCCCCCCCC(=O)OC` (stereo not given), the outcome was “inactive”. In the case of `CCC(C)=NO`, the outcome was “inactive”. In the case of `Cc1cc(-n2nc3ccc(Cl)cc3n2)c(O)c(C(C)(C)C)c1`, the outcome was “inactive”. For `Oc1cccc2ccccc12`, the outcome was “inactive”. With `CN(C)c1ccc(C(c2ccccc2)c2ccc(N(C)C)cc2)cc1` the outcome was “inactive”. In the case of `CC[N+](CC)(CC(=O)Nc1c(C)cccc1C)Cc1ccccc1` (tested in a mixture with another compound), the outcome was “inactive”.
